The list is not random: actives were taken first. Their share in the collection is about 15%.
RORg inh – inhibitors of mouse ROR gamma transcriptional activity. Drosophila S2 Gal4-RORgamma UAS-luciferase reporter, 20 h. AID 2551. Potency, µM (series often up to 53.6 µM), actives largely listed as inhibitors. 5.4% of 310,000 active; also: nearly all actives have a fitted effect of over 60% in size
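Using a luciferase readout, inhibitors were identified by reduced reporter activity in Drosophila cells coexpressing a copper-inducible Gal4–ROR gamma fusion and UAS-driven Photinus luciferase, incubated 20 hr after 700 uM copper sulfate.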
Gal4-VP16 FLuc – counter-screen for ROR gamma inhibitors: Gal4-VP16 reporter; AID 2546; 3.5% of 310,000 active; Potency, µM (highest dose often 53.6 µM), usual class: inhibitors; Drosophila S2 Gal4-VP16 UAS-luciferase, luminescence, 20 h;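 also: Gal4-VP16 expression switched on by copper sulfate through the metallothionein promoter; nearly all actives have a fitted effect of over 50% in size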
TDP1 cell CPT – growth inhibition of DT40 Tdp1-/-;hTDP1 cells with camptothecin (screen for TDP1 inhibitors); AID 686979; Potency, µM (series often up to 46.2 µM), hits mostly inhibitors; 12% of 420,000 active; chicken DT40 Tdp1-/-;hTDP1 cells + 20 nM CPT, ATP luminescence, 48 h; also: nearly all actives have a fitted effect of over 55% in size
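Chicken DT40 Tdp1-/- cells complemented with human TDP1, 400 cells/well, exposed to compounds plus 20 nM camptothecin for at least 48 h at 37 C; viability read as ATP content by CellTiter-Glo luminescence.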
12-LOX inh – inhibitors of human 12S-lipoxygenase ALOX12; P18054; purified 12hLO, xylenol orange hydroperoxide absorbance; Potency, µM (highest dose often 108 µM), most hits filed as inhibitors; 1.1% of 580,000 active; AID 1671190
Target sequence (P18054 whole entry, looked up): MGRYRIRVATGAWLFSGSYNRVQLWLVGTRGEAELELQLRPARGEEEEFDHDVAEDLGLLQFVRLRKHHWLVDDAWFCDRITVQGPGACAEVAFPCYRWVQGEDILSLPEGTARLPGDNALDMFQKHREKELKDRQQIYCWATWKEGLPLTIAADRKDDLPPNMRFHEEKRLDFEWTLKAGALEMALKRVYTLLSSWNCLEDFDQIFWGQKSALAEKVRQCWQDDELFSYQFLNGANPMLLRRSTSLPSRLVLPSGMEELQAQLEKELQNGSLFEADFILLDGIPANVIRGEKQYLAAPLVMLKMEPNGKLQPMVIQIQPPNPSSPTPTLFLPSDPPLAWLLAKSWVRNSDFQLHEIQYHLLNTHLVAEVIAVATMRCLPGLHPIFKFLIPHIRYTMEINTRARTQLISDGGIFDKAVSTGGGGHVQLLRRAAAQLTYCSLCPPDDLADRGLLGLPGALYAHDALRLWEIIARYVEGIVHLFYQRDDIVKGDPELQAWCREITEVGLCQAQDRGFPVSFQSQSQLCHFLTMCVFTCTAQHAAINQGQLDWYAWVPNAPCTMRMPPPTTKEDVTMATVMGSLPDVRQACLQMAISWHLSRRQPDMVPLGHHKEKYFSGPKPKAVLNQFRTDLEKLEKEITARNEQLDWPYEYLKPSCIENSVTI
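Purified human 12hLO at 150 nM in 25 mM Hepes, 0.01% Triton X-100, pH 7.0, preincubated 15 min at room temperature with compound. Reaction started with 40 uM arachidonic acid, 30 min at room temperature. Hydroperoxide measured by Fe-xylenol orange, 573/405 nm absorbance ratio.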
DT40 TDP1 no CPT – qHTS for Inhibitors of human tyrosyl-DNA phosphodiesterase 1 (TDP1): qHTS in cells in absence of CPT; AID 686978, 2013; Potency, µM (top dose mostly 46.2 µM), actives largely listed as inhibitors; DT40 Tdp1-/- hTDP1 cells, no CPT, ATP luminescence, 48 h; 15% of 420,000 active; also: nearly all actives have a fitted effect of over 55% in size
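Growth of hTDP1-complemented DT40 Tdp1-knockout cells is measured by ATP luminescence after at least 48 hr compound exposure at 37 °C, with DMSO substituting for the 20 nM CPT used in the parallel screen.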
ELG1 DNA repair – ELG1-dependent DNA repair inhibition | AID 504467 | HEK293T ELG1-luciferase reporter, luminescence, 16 h; DNA damage induced by 5-fluorouridine | Potency, µM (highest dose often 46.1 µM), most hits filed as inhibitors | 2.3% of 330,000 active; also: nearly all actives have a fitted effect of over 55% in size
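HEK293T cells expressing luciferase-tagged ELG1 (2,000/well) received 5-Fluorouridine plus compound or DMSO for 16 hr at 37 °C. Luciferase was read by ONE-Glo luminescence after 30 min at room temperature.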
Numbers stand for hits; [ ] = another dose, or the depositor's remark. Calls follow the shape of the dose curve; as a rule, active = well fitted curve in the direction sought with a large enough effect; inconclusive = small, poorly fitted or top-dose-only effect, or another doubt; inactive = no such curve, though single readings can be large; an effect the other way counts as inactive or inconclusive.

`CCCCC(=O)Nc1nnc(C2=COCCO2)o1` gave RORg inh 13µM, Gal4-VP16 FLuc inactive, TDP1 cell CPT inactive, 12-LOX inh inactive, DT40 TDP1 no CPT inactive and ELG1 DNA repair inactive.
`CC(=O)Nc1cccc(-c2ccnc3c2CC(C(=O)NCC2CC2)O3)c1` (stereo not drawn) gave TDP1 cell CPT inconclusive, 12-LOX inh inactive and DT40 TDP1 no CPT inconclusive.
O=C(NCCc1nc2ccccc2n1Cc1ccc(Cl)cc1)c1ccccc1 was read as TDP1 cell CPT inconclusive, 12-LOX inh inactive and DT40 TDP1 no CPT inconclusive.
Screening O=[N+]([O-])c1ccc(N2CCCCCC2)c([N+](=O)[O-])c1 returned RORg inh inactive, Gal4-VP16 FLuc inactive[0.365 µM], TDP1 cell CPT inactive, 12-LOX inh inconclusive, DT40 TDP1 no CPT inactive and ELG1 DNA repair inactive.
Screening CC(=O)Nc1ccc(NC(=O)COC(=O)/C(=C/c2ccccc2)n2nnnc2C)cc1 returned RORg inh 16µM, Gal4-VP16 FLuc inconclusive, TDP1 cell CPT 12µM, 12-LOX inh inactive, DT40 TDP1 no CPT 13µM and ELG1 DNA repair inconclusive.
`COc1ccccc1NC(=O)C1CCCN(S(=O)(=O)c2ccc3[nH]c(=O)ccc3c2)C1` (stereo not drawn) gave RORg inh inactive, Gal4-VP16 FLuc inactive, TDP1 cell CPT 21µM, 12-LOX inh inactive, DT40 TDP1 no CPT inconclusive and ELG1 DNA repair inactive.
For O=C(CN1C2=NCCCN2c2ccccc21)c1cccc(Br)c1 the results were RORg inh inactive, Gal4-VP16 FLuc inactive, TDP1 cell CPT inconclusive, 12-LOX inh inactive, DT40 TDP1 no CPT 23.1µM and ELG1 DNA repair inconclusive.
Screening CC(=O)NCCc1ccc(O)cc1 returned RORg inh inactive, Gal4-VP16 FLuc inactive, TDP1 cell CPT inactive, 12-LOX inh inactive, DT40 TDP1 no CPT inactive and ELG1 DNA repair inactive.
Screening Cc1ccc(CNC(=O)[C@@]23CCCC[C@H]2N(C)C(=O)CC3)cc1 returned 12-LOX inh inactive.
CCCn1c(C)cc(C(=O)CSc2nnc(COc3ccc(Cl)cc3)n2C)c1C was read as 12-LOX inh inactive.
`C/C(=N\NC(=O)COc1ccc(C(C)(C)C)cc1)c1ccc2c(c1)OCCO2` gave RORg inh inactive, Gal4-VP16 FLuc inactive, TDP1 cell CPT 16µM, 12-LOX inh inactive, DT40 TDP1 no CPT 26µM and ELG1 DNA repair inactive.
For COCCCNC(=S)Nc1cc2oc3ccccc3c2cc1OC the results were RORg inh 5.6µM, Gal4-VP16 FLuc 7.1µM, TDP1 cell CPT 8.2µM, 12-LOX inh inactive, DT40 TDP1 no CPT 6.5µM and ELG1 DNA repair inactive.
Cn1ccsc1=NC(=O)c1ccc([N+](=O)[O-])o1 was read as RORg inh inactive, Gal4-VP16 FLuc inactive, TDP1 cell CPT 18µM, 12-LOX inh inactive, DT40 TDP1 no CPT inconclusive and ELG1 DNA repair inactive.
Screening CCn1c(O)c(N=NC(=O)c2cccs2)c2ccccc21 returned RORg inh inactive, Gal4-VP16 FLuc inactive, TDP1 cell CPT 23.1µM, 12-LOX inh inactive, DT40 TDP1 no CPT 14.6µM and ELG1 DNA repair inconclusive.
Screening Cn1cnc(S(=O)(=O)N2CCC[C@H](n3c(=O)n(C)c4cccnc43)C2)c1 returned 12-LOX inh inactive.
`CNC(=S)Nc1ccc(-c2nc3ccc(C)cc3s2)cc1` gave RORg inh 0.56µM, Gal4-VP16 FLuc 7.1µM, TDP1 cell CPT inactive, 12-LOX inh inconclusive, DT40 TDP1 no CPT inconclusive and ELG1 DNA repair inconclusive.
For CN(C)C(CNC(=O)c1cc(S(=O)(=O)N2CCOCC2)ccc1Cl)c1cccs1 (stereo not drawn) the results were TDP1 cell CPT inconclusive, 12-LOX inh inactive and DT40 TDP1 no CPT 20.6µM.
`COCCCNC(=O)c1cc(C)nc2ccccc12` gave 12-LOX inh inactive.
For CC(=O)Nc1ccc(NC(=O)/C=C/c2ccc(Cl)cc2)cc1 the results were RORg inh inactive, Gal4-VP16 FLuc inactive, TDP1 cell CPT inactive, 12-LOX inh inactive, DT40 TDP1 no CPT inactive and ELG1 DNA repair inconclusive.
